hDAT+cocaine = changed hDAT dopamine uptake under cocaine IC80, either direction, primary screen, cocaine antagonist project, cell-based, LLC-PK1 hDAT, [14C]-dopamine uptake, MLSMR. Sodium-dependent dopamine transporter (Homo sapiens), Q01959. LLC-PK1 hDAT cells, [14C]-dopamine uptake with cocaine IC80; actives deviate in either direction. B-score at 10 µM. actives 1.3% (n = 110,000). AID 449768, 2010;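 active = Z score or B-score, a plate-position-corrected score, falls beyond the plate's 99.7% confidence bounds, in either direction; inactive = both scores lie inside the 99.7% bounds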;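 also: scored against the spread of the other compound wells on the same plate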
Cav3 T inh = Cav3.2 calcium influx blockers – cell-based, Fluo-4 calcium fluorescence, FDSS, MLSMR library, primary screen. actives 4% (n = 100,000). Voltage-dependent T-type calcium channel subunit alpha-1H (Homo sapiens), O95180. Cav3.2-expressing cells; hits give low values. B-score at 10 µM. AID 449739, 2010;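 active = single-dose well whose peak fluorescence ratio is a statistical outlier from its plate by either plate-standardised score or position-corrected B-score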
PLAP activator = PLAP enzyme activators, biochemical, luminescence, HTS | purified PLAP enzyme, luminescent substrate read-out; hits give high values | activation fold at 20 µM | actives 1.2% (n = 96,000) | AID 696, 2007; in the data active = activation fold above about 2
Target sequence (P05187 whole entry, looked up): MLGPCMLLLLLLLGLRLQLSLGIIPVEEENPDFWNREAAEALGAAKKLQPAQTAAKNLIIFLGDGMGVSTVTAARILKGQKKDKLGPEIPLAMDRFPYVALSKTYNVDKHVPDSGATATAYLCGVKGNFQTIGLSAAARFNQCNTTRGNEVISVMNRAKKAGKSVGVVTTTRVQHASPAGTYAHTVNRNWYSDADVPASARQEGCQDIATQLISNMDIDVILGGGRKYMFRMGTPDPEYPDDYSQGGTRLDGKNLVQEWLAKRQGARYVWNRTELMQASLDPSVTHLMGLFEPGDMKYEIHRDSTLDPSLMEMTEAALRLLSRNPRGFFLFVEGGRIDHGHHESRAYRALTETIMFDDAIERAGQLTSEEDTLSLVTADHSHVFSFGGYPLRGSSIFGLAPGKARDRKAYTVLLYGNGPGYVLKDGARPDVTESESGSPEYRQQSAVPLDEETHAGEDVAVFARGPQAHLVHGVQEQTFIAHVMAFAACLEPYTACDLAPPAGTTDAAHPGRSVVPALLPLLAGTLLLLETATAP
PostGolgi yeast = phenotypic screen on post-Golgi transport, primary screen | AID 739, 2007 | inhibition, % at 10 µM | actives 0.9% (n = 98,000) | post-Golgi transport phenotypic cell assay;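 also: yeast cells grown in 1536-well plates; yeast grown about 18 h at 30C before absorbance read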
PostGolgi ctrl = growth inhibition of yeast control strain, primary screen, counter-screen for post-Golgi transport modulator project; efflux-deficient yeast background strain, growth absorbance A615, 16 h; inhibition, % at 10 µM; actives 5% (n = 98,000); AID 738, 2007
Numbers without * were called inactive. Shown are actives, neighbours in structure and some others; about 9.6% of the full set was active somewhere. Rule as the data show it, unless noted: active = inhibition above about 30%; inactive = the rest.

CCOC(=O)c1c(C)n(C)c2ccc(OC)c(NC(=O)CN3CCCCC3)c12 was read as PLAP activator 1.6, PostGolgi yeast 7.7 and PostGolgi ctrl 5.1.
Screening COc1ccc(S(=O)(=O)N2CCN(CC(=O)Nc3ccc(F)c(F)c3)CC2)cc1 returned hDAT+cocaine 0.225, Cav3 T inh -4.93*, PLAP activator 1.4, PostGolgi yeast 1.9 and PostGolgi ctrl 15.1.
Screening CC(C)N=c1cc2n(-c3ccc(Cl)cc3)c3ccccc3nc-2cc1Nc1ccc(Cl)cc1 returned hDAT+cocaine -1.17 and Cav3 T inh -3.9*.
`O=C(CCNS(=O)(=O)c1cccc2nonc12)NC1CCCc2ccccc21` (stereo not given) gave hDAT+cocaine -0.136, PLAP activator 0.8, PostGolgi yeast -8.0 and PostGolgi ctrl 31.8*.
COc1ccc(C(C(=O)OC(C)CN(C)C)c2ccccc2)cc1 (stereo not given) was read as hDAT+cocaine -1.46, Cav3 T inh 0.65, PLAP activator 1.2, PostGolgi yeast 35.2* and PostGolgi ctrl 1.0.
Cc1nc2c(-c3ccc(F)cc3)c(C)nn2c(C)c1CCC(=O)NC(C)CCc1ccco1 (stereo not given) was read as hDAT+cocaine 1.25, Cav3 T inh -1.86, PostGolgi yeast 2.7 and PostGolgi ctrl 16.1.
`CC1CCCCN1Cc1ccc(-c2nn[nH]n2)cc1` (stereo not given) gave hDAT+cocaine -0.825, Cav3 T inh -0.11, PLAP activator 1, PostGolgi yeast 1.4 and PostGolgi ctrl 45.2*.
Screening O=C(CN1CCCN(S(=O)(=O)c2ccc(Br)cc2)CC1)Nc1ccc2cn[nH]c2c1 returned hDAT+cocaine 0.383 and Cav3 T inh -0.0774.
`CCCCn1nnc(NC(=O)COc2cc(C)ccc2C(C)C)n1` gave hDAT+cocaine 0.648, Cav3 T inh -2.85, PLAP activator 0.9, PostGolgi yeast -2.4 and PostGolgi ctrl 4.5.
For CCOC(=O)c1[nH]c(=O)[nH]c1COC(=O)c1cc2ccccc2o1 the results were hDAT+cocaine -1.42, Cav3 T inh -0.0415, PLAP activator 2.2*, PostGolgi yeast 4.0 and PostGolgi ctrl 11.7.
`COc1ccc(NC(=O)CC2C(=O)N(CCc3ccccc3)C(=S)N2Cc2cccnc2)cc1` (stereo not given) gave hDAT+cocaine -0.0891, Cav3 T inh -3.2, PLAP activator 1.3, PostGolgi yeast 1.9 and PostGolgi ctrl 15.2.
Screening Cc1csc(NC(=O)C(Cc2ccccc2)n2cccc2)n1 (stereo not given) returned hDAT+cocaine 0.249, Cav3 T inh -4.92*, PLAP activator 0.9, PostGolgi yeast -0.7 and PostGolgi ctrl 17.6.
`O=S(=O)(CCSc1nc2ccccc2o1)c1nc2ccccc2s1` gave hDAT+cocaine 0.103, Cav3 T inh -1.34, PLAP activator 0.7, PostGolgi yeast 3.5 and PostGolgi ctrl 60.9*.
For CC(=O)Nc1cccc(C(=O)OCc2ccc(C(=O)Oc3ccc(Cl)cc3)cc2)c1 the results were hDAT+cocaine 0.088, Cav3 T inh 0.344, PLAP activator 1.1, PostGolgi yeast -21.9 and PostGolgi ctrl 4.0.
`CC1(C)Cc2c(ccc3ccccc23)C(NNC(=O)c2cccnc2)=N1` gave hDAT+cocaine -0.241, Cav3 T inh 0.727, PLAP activator 1.4, PostGolgi yeast 23.5 and PostGolgi ctrl -2.7.
For O=C(/C=C/c1ccccc1)NC(NC(=S)Nc1cccc(Cl)c1)C(Cl)(Cl)Cl (stereo not given) the results were hDAT+cocaine -7.3*, Cav3 T inh -1.64, PLAP activator 0.9, PostGolgi yeast 2.3 and PostGolgi ctrl 11.2.
COc1ccc(NC(=O)CCCCn2c(=O)[nH]c3ccccc3c2=O)cc1 was read as hDAT+cocaine -7.72*, Cav3 T inh 0.185, PLAP activator 0.9, PostGolgi yeast 1.6 and PostGolgi ctrl 3.4.
Screening CC(C)C1Cc2[nH]c(=O)c(C(=O)O)cc2CO1 (stereo not given) returned hDAT+cocaine -1.22, Cav3 T inh -0.653, PLAP activator 1, PostGolgi yeast 6.2 and PostGolgi ctrl 5.7.
Screening COC(=O)c1cc2sc(Cl)cc2n1CC(=O)N1CCCc2ccccc21 returned hDAT+cocaine -1.06, Cav3 T inh -2.69, PLAP activator 1.2, PostGolgi yeast -8.4 and PostGolgi ctrl 36.1*.
